PLCg1 inh: PLC-gamma1 enzyme inhibitors, primary screen, biochemical, fluorescence, purified enzyme | 370,000 tested, 0.84% active | 1-phosphatidylinositol 4,5-bisphosphate phosphodiesterase gamma-1 (Homo sapiens), P19174 | fluorogenic substrate | inhibition, % at 12.2 µM; in the data active = inhibition above about 9.5%
Target sequence (P19174 whole entry, looked up): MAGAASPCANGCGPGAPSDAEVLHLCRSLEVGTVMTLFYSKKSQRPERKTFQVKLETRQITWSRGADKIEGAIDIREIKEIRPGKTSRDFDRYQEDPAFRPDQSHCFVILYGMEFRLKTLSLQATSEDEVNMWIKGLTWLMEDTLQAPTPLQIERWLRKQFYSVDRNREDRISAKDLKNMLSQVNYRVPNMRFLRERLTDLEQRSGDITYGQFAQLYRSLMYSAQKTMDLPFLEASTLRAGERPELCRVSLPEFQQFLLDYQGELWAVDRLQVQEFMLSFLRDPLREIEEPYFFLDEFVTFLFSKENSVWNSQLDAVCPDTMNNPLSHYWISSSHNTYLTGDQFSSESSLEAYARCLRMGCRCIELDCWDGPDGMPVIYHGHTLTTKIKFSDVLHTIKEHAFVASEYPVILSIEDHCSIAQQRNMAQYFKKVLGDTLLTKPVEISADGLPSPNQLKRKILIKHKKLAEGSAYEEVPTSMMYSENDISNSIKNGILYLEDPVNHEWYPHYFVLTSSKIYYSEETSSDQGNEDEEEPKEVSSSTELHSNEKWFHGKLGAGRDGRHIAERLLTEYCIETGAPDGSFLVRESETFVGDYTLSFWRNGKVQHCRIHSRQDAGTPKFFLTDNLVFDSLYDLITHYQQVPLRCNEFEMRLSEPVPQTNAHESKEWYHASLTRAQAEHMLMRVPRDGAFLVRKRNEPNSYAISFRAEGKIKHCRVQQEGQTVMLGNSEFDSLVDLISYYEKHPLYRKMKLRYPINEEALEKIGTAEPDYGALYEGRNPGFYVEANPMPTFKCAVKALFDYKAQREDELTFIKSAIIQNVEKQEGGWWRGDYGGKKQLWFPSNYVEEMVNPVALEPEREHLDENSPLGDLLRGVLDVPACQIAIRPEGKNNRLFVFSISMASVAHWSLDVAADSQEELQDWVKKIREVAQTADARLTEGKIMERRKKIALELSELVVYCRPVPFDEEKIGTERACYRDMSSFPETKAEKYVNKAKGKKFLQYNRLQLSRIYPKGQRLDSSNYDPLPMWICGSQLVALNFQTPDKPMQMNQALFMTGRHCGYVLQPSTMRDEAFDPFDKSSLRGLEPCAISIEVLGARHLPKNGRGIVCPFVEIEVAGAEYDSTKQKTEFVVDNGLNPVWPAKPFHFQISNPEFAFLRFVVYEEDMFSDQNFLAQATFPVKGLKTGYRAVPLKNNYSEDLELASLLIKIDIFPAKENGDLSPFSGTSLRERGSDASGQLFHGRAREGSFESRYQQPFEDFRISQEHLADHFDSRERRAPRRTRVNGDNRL
KLK7 zymogen act: proKLK7 zymogen activators, primary screen, biochemical, fluorescence intensity; Kallikrein-7 (Homo sapiens), P49862; purified proKLK7, EDANS-DABCYL substrate fluorescence; 100% is mature enzyme control, 0% vehicle; activation, % at 7 µM; 370,000 tested, 0.9% active; AID 652039, 2013;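 active = activation above the mean of all tested compounds plus 3 SD, computed per campaign excluding outliers beyond control limits, cut at about 13% in these data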
ADAM10 inh: human ADAM10 inhibitors, primary screen, biochemical, QFRET, HTS. Disintegrin and metalloproteinase domain-containing protein 10 (Homo sapiens), O14672. recombinant ADAM10, EDANS/DABCYL FRET peptide cleavage, 3 h. inhibition, % at 7 µM. 370,000 tested, 0.62% active;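 active = inhibition above a per-campaign cutoff equal to the mean of compounds falling between control-based bounds plus 3 SD, cut at about 20% in these data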;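 note: 0% = DMSO wells while the 100% control is not disclosed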
ADAM17 inh: ADAM17 inhibitors, primary screen, biochemical, QFRET; Disintegrin and metalloproteinase domain-containing protein 17 (Homo sapiens), P78536; recombinant ADAM17, EDANS/DABCYL FRET peptide cleavage; inhibition, % at 6.95 µM; 370,000 tested, 0.83% active;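 active = inhibition above the mean of compounds lying between control limits plus 3 SD, set per campaign, cut at about 8.5% in these data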;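 note: 0% = DMSO-only wells as the low control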
PLCb3 inh: human PLC-beta3 inhibitors, primary screen, biochemical, fluorescence | 1-phosphatidylinositol 4,5-bisphosphate phosphodiesterase beta-3 (Homo sapiens), Q01970 | Purified PLC-beta3, fluorogenic substrate | inhibition, % at 12.2 µM | 370,000 tested, 0.18% active | AID 720704, 2013; in the data active = inhibition above about 11%;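 note: 0% = median of compound wells on plate and 100% = full blocker control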
proKLK7 act conf: proKLK7 zymogen activators, confirmation, biochemical, fluorescence intensity, triplicate; activation, % at 7 µM; shares compounds with KLK7 zymogen act; purified proKLK7, EDANS-DABCYL substrate fluorescence; scaled: vehicle 0, mature enzyme 100; 3,200 tested, 68% active;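 active = activation, as change over the incubation, above the mean of all tested compounds plus 3 SD, cut at about 13% in these data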
EDANS-DABCYL int: EDANS-DABCYL substrate optical interference, artefact control for kallikrein-7 zymogen activator project, biochemical, fluorescence intensity, high throughput; activation, % at 7 µM; shares compounds with KLK7 zymogen act; 3,200 tested, 80% active; no enzyme, 4 h; solvent 0%, active enzyme control 100%; AID 686952, 2013;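 active = activation above the all-compound mean plus 3 SD, ignoring values outside control-based bounds, cut at about 4.8% in these data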;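 note: value is the 4 h activation minus the activation read at time zero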
EDANS interf: optically interferes with EDANS-DABCYL fluorescence, kallikrein-7 activator counter-screen | shares compounds with KLK7 zymogen act | EDANS-DABCYL peptide fluorescence interference, no enzyme | EC50, µM | 250 tested, 20% active;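 active = compounds that raise the fluorescence signal in this interference counterscreen, with EC50 at or below 10 µM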;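 note: intact quenched peptide substrate alone read at 355 nm excitation and 520 nm emission; signal is fluorescence gain from T0 to T4 after four hours at room temperature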
Numbers without * were called inactive; i = inactive; . = no result given. Sampled rows, rich in hits. Any-hit rate of the full collection: about 2.9%.

SMILES	PLCg1 inh	KLK7 zymogen act	ADAM10 inh	ADAM17 inh	PLCb3 inh	proKLK7 act conf	EDANS-DABCYL int	others
Cc1noc(C)c1C(=O)Nc1ccccc1N1CCOCC1	0.8	-0.1	-11.7	-12.7	-4.9	.	.
Cc1ccc(S(=O)(=O)NC(C(=O)Oc2ccc3c(C)c(Cl)c(=O)oc3c2)c2ccccc2)cc1 (stereo not given)	i	55*	i	i	i	69*	78*
CCCC(=O)c1c[nH]c(C(=O)NCc2cccnc2)c1	2.6	0.2	-2.2	-2.5	-4.2	.	.
CC(=O)c1ccc(C(=O)N2CCCC(Nc3ccccc3)C2)s1 (stereo not given)	-3.8	0.2	-1.9	-1.6	-4.7	.	.
Nc1nnc(SCc2ccc(F)cc2)s1	-3.6	-0.1	1.4	-4.5	-0.1	.	.
Cc1oc2c(c(C)cc3oc(=O)c(CC(=O)N[C@H](C(=O)O)C(C)C)c(C)c32)c1C	i	15.5*	-238.2	-92.1	i	5.8	13.4*
CN1C=CC2=C(C#N)C(N)C(C#N)(C#N)[C@H](c3ccccc3)[C@H]2C1 (stereo not given in full)	-341.0	38.9*	i	-224.2	i	22.0*	18.1*	EDANS interf=>69.5
COc1ccc(-n2ccc(=O)c(C(=O)Nc3ccc(S(=O)(=O)Nc4nccs4)cc3)n2)cc1	-85.8	2.1	-13.4	-0.7	-118.0	.	.
COC(=O)C1=CN(C(C)C)C=C(C(=O)OC)C1c1cc(Br)c(OC)c(OC)c1	i	-7.1	i	i	i	.	.
CCn1ncc(-c2ccnc3cc(C(=O)O)nn23)c1C	i	12.8*	i	-311.0	i	38.9*	44.5*
CN(CCCNC(=O)Cn1c(=O)c2cccn2c2ccccc21)Cc1ccccc1	-1.6	-0.7	-10.2	0.2	-13.2	.	.
COc1ccccc1-c1coc2c(CN3CCC(C)CC3)c(O)ccc2c1=O	i	56.6*	i	i	i	64.0*	63.3*
CCOC(=O)c1nn(-c2ccccc2)c(C#N)c1N	-330.5	25.4*	i	i	-402.5	17.7*	24.6*
COc1ccc(-c2ncccc2OC(=O)C23CC4CC(CC(C4)C2)C3)cc1OC	-122.7	18.3*	i	-138.3	-147.0	12.0	8.2*
Nc1cccc2c1C(=O)N(C(=O)c1cccc(S(=O)(=O)N3CCCCCC3)c1)C2=O	i	19.0*	-290.2	-85.2	i	257.8*	269.1*
COc1cc(C2Nc3ccc4ccccc4c3C3=C2C(=O)CC(C)(C)C3)ccc1OCC(=O)O (stereo not given)	i	16.3*	i	i	i	-60.1	-54.4
COCCCNC(=S)N/N=C/c1ccc(N(C)C)cc1	-125.1	26.2*	i	-248.0	-155.7	41.1*	40.5*
COc1ccc(OCc2cc(C(=O)NC(C)Cc3cccnc3)no2)c(Cl)c1 (stereo not given)	1.6	-0.6	-4.8	-5.2	-4.9	.	.
Cc1cc(OCC(=O)NCCN2CCOCC2)cc(C)c1Br	1.3	-1.2	-7.8	-2.5	1.1	.	.
CCOC(=O)c1c(-c2ccccc2)cn2c(C)cc(C)nc12	i	12.7*	i	-168.2	i	5.9	-1.6
Clc1ccc(CN=C(Nc2ccccc2)NC2CCCCC2)cc1	1.9	-0.6	1.4	1.0	4.3	.	.
CCOC(=O)c1cnn2c(C(F)(F)F)cc(-c3cn(C)nc3C)nc12	i	19.7*	i	-257.7	i	40.6*	24.6*	EDANS interf=>69.5
O=C(Nc1ccc(S(=O)(=O)NCC2CCCO2)cc1)C1CC(=O)N(c2ccccc2)C1 (stereo not given)	-3.5	0.2	4.0	-3.1	-2.8	.	.
COc1cc2c(cc1OC)CN(CCC(=O)c1ccc(Br)cc1)CC2	-78.1	13.7*	-56.3	-21.9	-125.5	6.6	7.8*
Cn1c(=O)c([N+](=O)[O-])c(N2CCSCC2)c2ccccc21	-0.3	-0.6	1.0	-2.4	4.8	.	.
SMILES	PLCg1 inh	KLK7 zymogen act	ADAM10 inh	ADAM17 inh	PLCb3 inh	proKLK7 act conf	EDANS-DABCYL int	others
CO/N=C/c1ccc(N2CCN(C(=O)c3ccc(F)cc3)CC2)c([N+](=O)[O-])c1	-0.3	0.6	2.5	2.8	2.0	.	.
O=C(Nc1nc2ncccn2c1-c1ccc(F)c(F)c1)C1CC1	i	17.7*	i	-235.8	i	20.2*	23.9*
CCN(C)c1ccc(/C=N\n2nnnc2N)cc1	-304.2	12.7*	-380.8	-91.3	-423.1	46.3*	43.1*
Cc1ccc(CCNC(=O)CS(=O)Cc2nc(-c3ccccc3F)oc2C)cc1 (stereo not given)	-6.0	0.5	0.5	-4.0	-7.2	.	.
Cn1c(=O)n(Cc2ccccc2)c(=O)c2c1nc1n2CCCN1CCc1ccccc1	-3.4	0.2	8.7	3.1	1.3	.	.
c1ccc(NNC2=NCCS2)cc1	5.7	0.2	7.7	5.7	0.3	.	.
Cc1c(O)c(CN2CCCC2)cc2c3c(c(=O)oc12)CCC3	i	70.5*	i	i	i	66.9*	65.2*
CN(C)CCCNc1oc(-c2cccc(Cl)c2)nc1C#N	i	51.3*	i	-252.7	i	17.3*	26.0*
CCCS(=O)(=O)NC(=O)C1(C)CCN(C(=O)c2cc(C)n(C(C)(C)C)n2)C1 (stereo not given)	-0.1	-0.5	-5.0	-3.1	1.6	.	.
Brc1cc2ccccc2[n+](Cc2ccccc2)c1	-1.5	0.2	-5.5	-4.7	-0.5	.	.
Cc1ccc(S(=O)(=O)NC(C(=O)Oc2cc3oc(=O)cc(C)c3cc2Cl)C(C)C)cc1 (stereo not given)	i	103.9*	i	i	i	172.8*	101.7*
O=C(C=Cc1ccco1)c1cc(Cl)ccc1O	-28.5	35.3*	-21.7	-7.5	-35.9	-0.1	1.4
O=C(Cn1cc([N+](=O)[O-])cn1)N1CCc2ccccc21	-1.6	0.4	6.5	0.9	0.2	.	.
COc1ccc(C(CNC(=O)CCOc2ccccc2)N(C)C)cc1 (stereo not given)	0.2	-0.4	-3.6	0.2	-3.9	.	.
NC(=O)C1(N2CCCCC2)CCN(C2CC(=O)NC2=O)CC1 (stereo not given)	2.2	0.0	3.2	-3.9	0.1	.	.
